Screens as filed in PubChem BioAssay.
Pf growth 96h = inhibits malaria parasite growth, 96 h | P. falciparum luciferase reporter growth, 96 h | Potency, µM (series often up to 28.7 µM), inactives show top-dose activity change, negative = inhibition, usual class: inhibitors | 320,000 compounds, 6.9% hits | AID 504834; also: % is scaled to controls: 0 for no effect and ±100 for the full control effect
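Compounds incubated with erythrocytes infected by luciferase-expressing P. falciparum (2% hematocrit, 0.05% parasitemia final) for 96 hours, 37 C in 5% CO2. Growth inhibition scored as decreased luciferase luminescence.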
NS1 function inh = influenza NS1 inhibition; Potency, µM (series often up to 46.1 µM), without a hit: at the highest dose activity, positive = more growth; AID 2326; 270,000 compounds, 0.4% hits; calls by dose curve; also: actives are rising curves; nearly all actives have a fitted effect of over 50% in size
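A cell-based growth assay was used: compounds that relieve NS1-induced slow growth of budding yeast raise OD600. Assay medium was yeast nitrogen base with ammonium sulphate and -URA supplement, pH 6.0, with 2% galactose.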
SARS PLP yeast = blocks SARS-CoV papain-like protease in a yeast assay; Potency, µM (series often up to 32.9 µM), inactives show at the highest dose activity, positive = growth rescue, most hits filed as activators; 330,000 compounds, 0.19% hits; S. cerevisiae expressing SARS-CoV PLpro, growth rescue; calls by dose curve; also: 0% is about no effect; nearly all actives have a fitted effect of over 55% in size
Pf growth 48h = P. falciparum growth inhibition at 48 hours (one generation). P. falciparum luciferase growth in erythrocytes, 48 h. Potency, µM (highest dose often 28.7 µM), inactives show top-dose activity change, negative = inhibition, hits mostly inhibitors. 310,000 compounds, 5.9% hits. AID 504832; also: % is scaled to controls: 0 for no effect and ±100 for the full control effect
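Luminescence readout; reporter = integrated firefly luciferase in P. falciparum. RBC culture at 2% hematocrit, 0.1% parasitemia final, 37 C/5% CO2; decreased signal taken as growth inhibition.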
* = called active by the depositor; u = inconclusive; x = no result given; ! = not active in a repeat. This is a sample that favours compounds with a hit; in the whole collection about 10% have one here. Unless noted, calls follow the shape of the dose curve; as a rule, active = well fitted inhibition curve with a large enough effect; inconclusive = small, poorly fitted or top-dose-only effect, or another doubt; inactive = no such curve, though single readings can be large or run the other way. Potency is read from the fitted curve at half-maximal effect.

SMILES | Pf growth 96h | NS1 function inh | SARS PLP yeast | Pf growth 48h
O=S(=O)(c1ccccc1)N1CCN(C2CCN(Cc3ccccc3)CC2)CC1 | 0% | -11% | 4% | 0.1µM*
O=C(NCC(=O)N(Cc1cccs1)C(C(=O)NC1CCCCC1)c1ccco1)c1ccco1 (stereo unspecified) | u | 11% | -2% | 2%
COc1ccc(N2CCN(CCCn3c(=S)[nH]c4ncccc4c3=O)CC2)cc1 | 13µM* | 13% | 14% | x
CC1CCCCN1S(=O)(=O)c1ccc(S(=O)(=O)N(Cc2ccccc2)Cc2ccco2)cc1 (stereo unspecified) | 10µM* | 18% | -5% | 10µM*
CCN(CC)c1cc(C)c2cc(NC(=O)c3ccccc3OC)ccc2n1 | 9.3µM* | x | 1% | u
Cc1ccc(N2CN(Cc3cccnc3)CNC2=S)c(C)c1 | 0% | 6% | -14% | 8%
CC(CN(C)C)CN1c2ccccc2Sc2ccc(C(F)(F)F)cc21 (stereo unspecified) | u | x | x | 15µM*
CCOC(=O)c1c[nH]c2nc(C)ccc2c1=O | 31% | x | 8% | -28%
O=C(NCc1ccco1)C1CCCN(c2nnc(-n3cccc3)s2)C1 (stereo unspecified) | 45% | -5% | -18% | -2%
CCCCn1c(N2CCC(Cc3ccccc3)CC2)nc2c1c(=O)[nH]c(=O)n2C | u | -79% | -24% | 9.3µM*
COc1ccc(CN(C)C(=O)COC(=O)c2ccc(-c3ccccc3)cc2)c(OC)c1OC | 79% | x | -4% | u
CN(C)CC(=O)N1c2ccccc2CCc2ccc(NC(=O)c3ccc(N)cc3)cc21 | 65% | 15% | -4% | 5.9µM*
Clc1cccc(-c2nc(-c3ccccn3)no2)c1 | 7.4µM* | -15% | -6% | -79%
CC1=C(CC(=O)O)c2cc(F)ccc2/C1=C/c1ccc(S(C)=O)cc1 (stereo unspecified) | -8% | 0% | -1% | 2%
CCCCc1cc(=O)oc2cc(C)cc(OC(C)C(=O)NCC3CCC(C(=O)O)CC3)c12 (stereo unspecified) | 9.3µM* | 5% | -2% | u
c1ccc(-c2nc(-c3ccccn3)no2)cc1 | -19% | -6% | -58% | 3%
COC(=O)c1ccccc1NC(=O)COC(=O)c1ccc(C)c(NC(=O)c2ccco2)c1 | 2.3µM* | -18% | -4% | 2.3µM*
CCOC(=O)c1cnc2c(C)cccc2c1NCCc1ccc(OC)c(OC)c1 | 4.1µM* | -6% | -1% | u
CCc1cc(C(=O)NNC(=O)CCl)sc1C | 1.5µM* | x | u | 1µM*
C#CCN(CC=C)C(=O)c1ccc(OC2CCN(S(=O)(=O)N(C)C)CC2)cc1 | u | 4% | -1% | 2%
CCOC(=O)C1=C(C)NC(=O)NC1/C=C/c1ccccc1OC (stereo unspecified) | -21% | -1% | 1% | 2%
CC1=C(C#N)C(c2ccccc2)C2=C(N1)c1ccccc1C2=O (stereo unspecified) | 15µM* | -9% | -14% | u
CCOC(=O)Cc1csc(NC(=O)c2cc(-c3ccncc3)nc3ccccc23)n1 | -6% | x | -6% | u
O=C(NCCC(=O)N1CCCCC1)c1ccccc1Cl | 39% | 7% | -5% | 28%
Cc1ccccc1-n1c(C)nnc1SCc1cc(=O)oc2ccc3ccccc3c12 | 15µM* | -23% | -1% | 10%
SMILES | Pf growth 96h | NS1 function inh | SARS PLP yeast | Pf growth 48h
COc1ccc(-n2c(N)c(C(=O)Nc3c(C)n(C)n(-c4ccccc4)c3=O)c3nc4ccccc4nc32)cc1 | 1.7µM* | 7% | 1% | 4.7µM*
CC(=O)NC(Cc1ccc(F)c(F)c1)C(=O)NC1CCN(c2c(Cc3ccccc3)c(C)nc3ncnn23)CC1 (stereo unspecified) | 15% | 1% | 0% | 15%
COc1ccc(Cn2c(-c3ccc(OC)cc3)nc3c(c(=O)c4ccccc4n3C)c2=O)cc1 | 9.3µM* | 12% | -24% | 12µM*
COc1cccc(OC)c1C(=O)Nc1cc(Cl)ccc1N1CCOCC1 | 26% | -16% | -1% | 0%
O=C(NCc1ccccc1)c1ccc(CS(=O)(=O)c2ccc(Br)cc2)o1 | u | -7% | 3% | -14%
Cc1ccccc1OCC(=O)Nc1ccccc1C(=O)N1CCCCC1 | 10µM* | -4% | 8% | 6%
CCN(CC)CCCn1c2c(c(SCC(=O)Nc3ccccc3Cl)nc1=O)CCC2 | -13% | x | -3% | u
CN(C)c1ccc2c(O)cc(=O)n(C)c2c1 | 5.2µM* | u | -5% | -4%
COc1cccc(/C=N/NC(=O)Cn2nc([N+](=O)[O-])cc2C)c1 | -19% | 1% | 0% | u
CCc1ccc(NC(=O)CSc2nc(=O)n3cc(C)ccc3n2)cc1 | 2% | x | -1% | 21%
Cc1cc(NC(=O)C(C)Oc2ccc(Cl)cc2Cl)n(-c2ccccc2)n1 (stereo unspecified) | 5.9µM* | -62% | -11% | x
O=C(O)/C=C\C(=O)Nc1ccc(F)c(F)c1F | 7% | 4% | 0% | 27%
O=S(=O)(NCCCN1CCOCC1)c1ccc2c(c1)OCCO2 | 10µM* | x | 1% | 18%
Cc1ccc(C)c(NC(=S)NCc2ccc3[nH]c4c(c3c2)CCCC4)c1 | 13µM* | 16% | -12% | 13µM*
C=CCNC(=O)CSc1nnc(-c2ccncc2)n1CCc1ccccc1 | 12µM* | 1% | 3% | 1%
Cn1c(=O)c2c(nc(NC(Cc3ccccc3)C(=O)O)n2Cc2ccccc2)n(C)c1=O (stereo unspecified) | 54% | 11% | -3% | 6.6µM*
Cn1ccnc1CN1CCCCC1C(=O)Nc1ccc(Oc2cccnc2)cc1 (stereo unspecified) | 13µM* | -1% | 2% | u
COc1ccccc1N1CCN(C(=O)c2noc(C(C)C)c2[N+](=O)[O-])CC1 | 13µM* | -17% | 1% | 0%
O=[N+]([O-])c1ccc(Nc2nc(NC3CCCCC3)nc(N3CCCC3)n2)cc1 | u | x | -2% | u
Fc1cccc(/C=C2\CCCC3=C2NC(=S)NC3c2cccc(F)c2)c1 (stereo unspecified) | 4.1µM* | 7% | 0% | 2.6µM*
CCOc1ccc(NC(=O)N2CCC(n3nnc4ccccc43)CC2)cc1 | 6% | -7% | -1% | u
Cc1ccc(Cl)cc1N1CCN(C(c2ccc(C#N)cc2)c2nnnn2C2CCCC2)CC1 (stereo unspecified) | 2% | 1% | -5% | 2.3µM*
CCOc1ccccc1Nc1nnc(SCC(=O)NC2CCS(=O)(=O)C2)s1 (stereo unspecified) | x | x | 1% | x
C=CSc1sc(Cl)c(N2CCOCC2)c1[N+](=O)[O-] | 25% | -10% | 0% | 8.3µM*
CC(C)(C)NC(=O)C(c1ccc(O)cc1)N(C(=O)Cn1nnc(-c2ccc(F)cc2)n1)c1ccccc1F (stereo unspecified) | u | 6% | 1% | 12µM*
COc1ccc(CN(C)C(=O)/C=C/c2ccc(S(=O)(=O)N3CCCCCC3)cc2)cc1 | 13µM* | x | 0% | 9.3µM*
CC(C)(C)C(=O)Oc1ccc(S(=O)(=O)Nc2ccccc2C(=O)NCC(=O)O)cc1 | 13µM* | x | x | -4%
Cc1nc2c(C(=O)N3CCOCC3)cnn2c(C)c1Cc1cccc(Cl)c1 | 7.4µM* | -10% | -1% | u
Cc1ccc(Nc2cc(C)nc3ncnn23)cc1 | u | -2% | 4% | 3.7µM*
C/C=C/c1ccc(OCC(=O)N2CCc3cc(OC)c(OC)cc3C2)c(OC)c1 | u | 8% | -8% | u
